Test results published in PubChem BioAssay (NCATS).
Results filed as inconclusive are left out. Entries that show only a call come without a potency. Calls of active or inactive are those of the source. Calls come from the whole dose curve; as a rule, active = well fitted curve in the direction sought with a large enough effect; inconclusive = small, poorly fitted or top-dose-only effect, or another doubt; inactive = no such curve, though single readings can be large; an effect the other way counts as inactive or inconclusive.

Tests used:
[1] = Cell Viability - LYMP2-004 (AID 966); note: nearly all actives have a fitted effect of over 65% in size; note: potency is the fitted concentration of half-maximal effect
In short: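 qHTS cytotoxicity: human lymphoblastoid line, 24 hr compound treatment, 37 C, complete medium. Viability read as cellular ATP via luciferase luminescence; tetraoctylammonium bromide served as positive control.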

[2] = Cell Viability - LYMP2-005 (AID 967);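 note: series mostly up to about 92 µM; cells exposed to compound for 24 h at 37 °C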
In short: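 Acute cytotoxicity is scored as a concentration-dependent drop in intracellular ATP in human lymphoblastoid LYMP2-005 cells after 24 h compound treatment. ATP is quantified by luciferase luminescence, and AC50 is derived by Hill-equation modelling.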

[3] = Cell Viability - LYMP2-009 (AID 968);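 note: cells exposed to compound for 24 h at 37 °C; nearly all actives have a fitted effect of over 55% in size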; note: potency is the fitted concentration of half-maximal effect
[4] = Cell Viability - LYMP2-015 (AID 971); note: nearly all actives have a fitted effect of over 55% in size; note: potency is the fitted concentration of half-maximal effect
In short: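 Cells are seeded at 2500 per well and incubated 5 hr at 37 C. Compounds are added across a concentration series for 24 hr at 37 C. CellTiter-Glo is added, and luminescence is read after 30 min at room temperature.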

[5] = Cell Viability - LYMP2-017 (AID 972); note: series mostly up to about 92 µM; nearly all actives have a fitted effect of over 55% in size
In short: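 Cytotoxicity is scored as a concentration-dependent drop in cellular ATP in a human lymphoblastoid line after 24 hr treatment at 37 C. Values are AC50s from Hill-equation modelling.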

[6] = Cell Viability - LYMP2-019 (AID 973);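 note: cells exposed to compound for 24 h at 37 °C; nearly all actives have a fitted effect of over 55% in size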; note: potency is the fitted concentration of half-maximal effect
In short: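 Cytotoxicity is scored as a concentration-dependent drop in cellular ATP after cells (2500/well) receive compound for 24 hr at 37 C. Tetraoctylammonium bromide serves as positive control.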

[7] = Cell Viability - LYMP2-021 (AID 974); note: potency is the fitted concentration of half-maximal effect
In short: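 Loss of cellular ATP, measured with a luciferase-based CellTiter-Glo readout, serves as the toxicity signal in human lymphoblastoid cells treated for 24 hours at 37 C. Potency is reported as AC50 from a standard Hill model.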

[8] = Cell Viability - LYMP2-013 (AID 970); note: potency is the fitted concentration of half-maximal effect
In short: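 Cytotoxicity is scored as a concentration-dependent drop in intracellular ATP in human lymphoblastoid cells after 24 hr compound exposure at 37 C. ATP is quantified by luciferase luminescence, and AC50 values come from Hill-equation modeling.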

[9] = Cell Viability - LYMP2-023 (AID 975); note: nearly all actives have a fitted effect of over 55% in size; note: potency is the fitted concentration of half-maximal effect
In short: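 Steps: seed 2500 human lymphoblastoid cells per well, incubate 5 hr at 37 C, add compound for 24 hr at 37 C, add CellTiter-Glo, hold 30 min at room temperature, read luminescence. AC50 derived by Hill modelling.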

[10] = Cell Viability - LYMP2-011 (AID 969); note: nearly all actives have a fitted effect of over 60% in size; note: potency is the fitted concentration of half-maximal effect
In short: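 In this qHTS cytotoxicity format, compounds are tested across concentrations on human lymphoblastoid cells in complete medium for 24 hours at 37 C. Viability is taken as cellular ATP measured by luciferase luminescence.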

| SMILES | Potency [1] | outcome [2] | Potency [3] | Potency [4] | Potency [5] | Potency [6] | Potency [7] | Potency [8] | Potency [9] | Potency [10] |
| --- | --- | --- | --- | --- | --- | --- | --- | --- | --- | --- |
| CCOC(=O)C(C)C(C)=O (stereo not given) | inactive | inactive | inactive | inactive | inactive | inactive | inactive |  |  |  |
| O=Cc1ccc(C(=O)O)cc1 | inactive | inactive | inactive | inactive | inactive | inactive | inactive | inactive | inactive |  |
| CNc1ccccc1 | inactive | inactive | inactive | inactive | inactive | inactive | inactive | inactive | inactive |  |
| CCCCCNCCCCC | inactive | inactive | inactive | inactive |  | inactive | inactive | inactive |  |  |
| CCOc1cccc(N)c1 | inactive | inactive | inactive | inactive | inactive | inactive | inactive | inactive | inactive |  |
| C=CCCCC | inactive | inactive | inactive | inactive | inactive | inactive | inactive |  | inactive |  |
| CC(C)(C)OCC1CO1 (stereo not given) | inactive | inactive | inactive | inactive | inactive | inactive | inactive |  | inactive |  |
| CC(=O)c1ccccc1[N+](=O)[O-] | inactive | inactive |  | inactive | inactive | inactive | inactive | inactive |  | inactive |
| O=C(Cl)c1ccccc1[N+](=O)[O-] | inactive | inactive |  | inactive | inactive | inactive | inactive | inactive | inactive | inactive |
| Cc1cccc(C)c1[N+](=O)[O-] | inactive | inactive | inactive | inactive | inactive | inactive | inactive | inactive | inactive |  |
| c1ccsc1 | inactive | inactive |  | inactive | inactive | inactive | inactive | inactive | inactive | inactive |
| O=C1C=CCCC1 | inactive | inactive |  | inactive | inactive | inactive | inactive | inactive | inactive | inactive |
| CCCCC(CC)COC(=O)CCCCC(=O)OCC(CC)CCCC (stereo not given) | inactive | inactive | inactive | inactive | inactive | inactive | inactive | inactive | inactive |  |
| CCN(C(=O)N(CC)c1ccccc1)c1ccccc1 | inactive | inactive |  | inactive | inactive | inactive | inactive | inactive | inactive | inactive |
| Cc1ccc(C)c([N+](=O)[O-])c1 | inactive | inactive |  | inactive | inactive | inactive | inactive | inactive | inactive | inactive |
| CCOC(=O)OCC | inactive | inactive |  | inactive | inactive | inactive | inactive | inactive | inactive | inactive |
| CNC(=O)c1ccccc1 | inactive |  | inactive | inactive | inactive | inactive | inactive | inactive | inactive | inactive |
| O=C(O)c1cc(Cl)cc(Cl)c1 | inactive |  | inactive | inactive | inactive | inactive | inactive | inactive | inactive | inactive |
| C=C(C)C1CC=C(C)C(OC(C)=O)C1 (stereo not given) | inactive |  | inactive | inactive | inactive | inactive | inactive | inactive | inactive | inactive |
| C/C=C1\CC2C=CC1C2 (stereo not given) | inactive |  | inactive | inactive | inactive | inactive | inactive | inactive | inactive | inactive |

| SMILES | Potency [1] | outcome [2] | Potency [3] | Potency [4] | Potency [5] | Potency [6] | Potency [7] | Potency [8] | Potency [9] | Potency [10] |
| --- | --- | --- | --- | --- | --- | --- | --- | --- | --- | --- |
| C=C(C)C(=O)OCC(C)O (stereo not given) | inactive |  | inactive | inactive | inactive | inactive | inactive | inactive | inactive | inactive |
| O=C(O)c1cccc([N+](=O)[O-])c1 | inactive |  | inactive | inactive | inactive | inactive | inactive | inactive | inactive | inactive |
| C(=C/c1ccccc1)/c1ccccc1 | inactive |  | inactive | inactive | inactive | inactive | inactive | inactive |  | inactive |
| CCCCC(CC)COCC1CO1 (stereo not given) | inactive |  | inactive | inactive | inactive | inactive | inactive | inactive | inactive | inactive |
| Cc1ccc(C)c(N)c1 | inactive |  | inactive | inactive | inactive | inactive | inactive | inactive | inactive | inactive |
| C=CCOC(=O)CCCCCCCC | inactive | inactive |  |  | inactive | inactive | inactive | inactive | inactive | inactive |
| Cc1ccccc1C(=O)O | inactive |  | inactive | inactive | inactive | inactive | inactive | inactive | inactive | inactive |
| O=[N+]([O-])c1c(Cl)cc(Cl)cc1Cl | inactive |  | inactive | inactive | inactive | inactive | inactive | inactive | inactive | inactive |
| C/C=C(/C)C#N | inactive |  | inactive | inactive | inactive | inactive | inactive | inactive | inactive | inactive |
| Nc1ccc([N+](=O)[O-])c(N)c1 | inactive | inactive |  | inactive | inactive | inactive | inactive |  | inactive | inactive |
| CCCCC(CC)CO (stereo not given) | inactive |  | inactive | inactive | inactive | inactive | inactive | inactive | inactive | inactive |
| Clc1ccccn1 | inactive |  | inactive | inactive | inactive | inactive | inactive | inactive | inactive | inactive |
| Clc1cc(Cl)cc(Cl)c1 | inactive |  | inactive | inactive | inactive | inactive | inactive | inactive | inactive | inactive |
| CCC(C)(C)C(=O)O | inactive | inactive |  | inactive | inactive | inactive |  | inactive | inactive | inactive |
| Cc1cccc(C)c1O | inactive | inactive |  | inactive | inactive | inactive |  | inactive | inactive | inactive |
| CC(=O)Nc1ccc(C)cc1 | inactive |  | inactive | inactive |  | inactive | inactive | inactive | inactive | inactive |
| CC1=C(/C=C/C(C)=C/C=C/C(C)=C\C=O)C(C)(C)CCC1 | 31.6 µM (active) |  | 50.1 µM (active) | 39.8 µM (active) |  | 50.1 µM (active) | 50.1 µM (active) | 50.1 µM (active) | 50.1 µM (active) | 50.1 µM (active) |
| CC(=O)c1nccs1 | inactive |  | inactive | inactive | inactive | inactive | inactive | inactive | inactive | inactive |
| CSCCC=O | inactive |  | inactive | inactive | inactive | inactive | inactive | inactive | inactive | inactive |
| NC=O | inactive |  | inactive | inactive | inactive | inactive | inactive | inactive | inactive | inactive |

| SMILES | Potency [1] | outcome [2] | Potency [3] | Potency [4] | Potency [5] | Potency [6] | Potency [7] | Potency [8] | Potency [9] | Potency [10] |
| --- | --- | --- | --- | --- | --- | --- | --- | --- | --- | --- |
| CC(C)(O)CCC(C)(C)O | inactive |  | inactive | inactive | inactive | inactive | inactive | inactive | inactive | inactive |
| Cc1cscn1 | inactive | inactive |  |  | inactive | inactive | inactive | inactive | inactive | inactive |
| CCCCCCCCCCCCC1CO1 (stereo not given) | inactive | inactive |  | inactive | inactive | inactive | inactive | inactive | inactive | inactive |
| O=C(O)c1ccc(CO)o1 | inactive | inactive |  | inactive |  |  |  | inactive | inactive | inactive |
| CC(C)=CCC/C(C)=C/C=O | inactive |  | inactive | inactive | inactive | inactive | inactive | inactive | inactive | inactive |
| CC(=O)OC(C)=O | inactive |  | inactive | inactive | inactive | inactive | inactive | inactive | inactive | inactive |
| O=C(O)CNC(=O)c1ccc([N+](=O)[O-])cc1 | inactive |  | inactive | inactive | inactive | inactive | inactive | inactive | inactive | inactive |
| Cc1cc(C(=O)O)ccc1[N+](=O)[O-] | inactive |  | inactive | inactive | inactive | inactive | inactive | inactive |  | inactive |
| BrC(Br)C(Br)Br | inactive | inactive |  | inactive | inactive | inactive | inactive |  | inactive | inactive |
| Cc1ccccc1Br | inactive | inactive |  | inactive | inactive | inactive | inactive | inactive | inactive | inactive |
| O=C1OC(=O)c2c(Br)c(Br)c(Br)c(Br)c21 | inactive |  | inactive | inactive | inactive | inactive | inactive | inactive | inactive | inactive |
| CNC(=O)N(c1ccccc1)c1ccccc1 | inactive |  | inactive | inactive | inactive | inactive | inactive | inactive |  | inactive |
| CCN(CC)c1cccc(O)c1 | inactive |  | inactive | inactive | inactive | inactive | inactive | inactive | inactive | inactive |
| Cc1cc(C)cc(O)c1 | inactive |  | inactive | inactive | inactive | inactive | inactive | inactive | inactive | inactive |
| O=[N+]([O-])c1ccc2nc[nH]c2c1 | inactive |  | inactive | inactive | inactive | inactive | inactive | inactive |  | inactive |
| O=c1[nH][nH]c(=O)c2cc([N+](=O)[O-])ccc12 | inactive |  | inactive | inactive | inactive | inactive | inactive | inactive | inactive | inactive |
| C=C(C)C(N)=O |  | inactive | inactive | inactive | inactive | inactive | inactive | inactive | inactive | inactive |
| CC(O)COC(C)(C)C (stereo not given) |  | inactive | inactive | inactive | inactive | inactive | inactive | inactive | inactive | inactive |
| Cc1cccc2ccccc12 | inactive |  | inactive | inactive | inactive | inactive | inactive | inactive | inactive |  |
| NC(=O)c1cccc([N+](=O)[O-])c1 | inactive |  |  | inactive |  | inactive | inactive | inactive | inactive | inactive |
